Among all 320,000 compounds or so, about 8,000 (2.5%) were called active. Rule as the data show it: active = activation above about 47%; inactive = the rest. The sample as a whole holds a higher share of actives than the screen did.
Biological target: Aryl hydrocarbon receptor (Homo sapiens) (UniProt P35869)
Assay: AHR activators, primary screen, cell-based, luminescence, luciferase reporter, human (AID 2796);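 also: 0% = vehicle wells and 100% = reference agonist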
Conditions: AHR-responsive luciferase reporter cells, at 5 µM, active compounds read high

Sequence of Aryl hydrocarbon receptor (Homo sapiens) (P35869 whole entry, looked up): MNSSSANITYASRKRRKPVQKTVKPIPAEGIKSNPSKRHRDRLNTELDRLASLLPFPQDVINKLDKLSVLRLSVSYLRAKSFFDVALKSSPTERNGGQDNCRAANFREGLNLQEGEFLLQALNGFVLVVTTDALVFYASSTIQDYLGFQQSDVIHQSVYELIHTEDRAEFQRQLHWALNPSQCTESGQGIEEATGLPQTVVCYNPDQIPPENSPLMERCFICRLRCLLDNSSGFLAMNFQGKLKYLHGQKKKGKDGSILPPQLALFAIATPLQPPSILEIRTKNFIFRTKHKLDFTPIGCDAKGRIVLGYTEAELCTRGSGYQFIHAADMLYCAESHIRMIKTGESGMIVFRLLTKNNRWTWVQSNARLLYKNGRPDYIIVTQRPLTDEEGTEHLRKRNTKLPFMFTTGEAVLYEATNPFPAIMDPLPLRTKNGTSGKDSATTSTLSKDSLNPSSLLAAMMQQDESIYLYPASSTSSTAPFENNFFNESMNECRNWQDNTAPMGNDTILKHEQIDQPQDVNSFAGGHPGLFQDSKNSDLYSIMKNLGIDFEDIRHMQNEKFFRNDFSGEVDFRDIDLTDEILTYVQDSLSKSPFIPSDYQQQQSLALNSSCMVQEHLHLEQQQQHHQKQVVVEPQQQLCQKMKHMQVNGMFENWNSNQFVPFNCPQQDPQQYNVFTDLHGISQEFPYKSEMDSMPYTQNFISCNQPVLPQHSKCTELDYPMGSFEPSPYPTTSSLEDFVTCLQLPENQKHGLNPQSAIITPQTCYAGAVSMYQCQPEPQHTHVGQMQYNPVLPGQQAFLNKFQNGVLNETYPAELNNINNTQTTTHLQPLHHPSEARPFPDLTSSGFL

activation, active:
Cc1ccc(Cl)cc1NC(=O)C1CCCN(c2cnccn2)C1 (stereo not drawn) 80%
CCc1cc2c(=O)c(-c3ccon3)c(N)oc2cc1OC 59.6%
CCn1c(=O)c([N+](=O)[O-])c(NCc2ccc3c(c2)OCO3)c2ccccc21 47.1%
COc1ccc2nc(Nc3nc4cc5c(cc4s3)OCCO5)sc2c1 53.1%
COc1ccc(CCNc2nc(-c3cccc(NC(C)=O)c3)cs2)cc1OC 59%
Cc1ccc(C2(C(F)(F)F)N=C3Sc4cc(C)cc(C)c4N3C(=O)N2)cc1 (stereo not drawn) 70.8%
O=C(COc1ccc(-c2ccccc2)cc1)NN=C1CCCC1 52.1%
COc1cccc(/C(C)=N/Nc2ncc(Cl)cc2Cl)c1 53.5%
CCc1noc(C)c1C(=O)Nc1nc(-c2ccccc2)cs1 55.4%
S=c1[nH]nc(-c2cc(-c3ccsc3)n[nH]2)n1-c1ccccc1 84%
O=C(Nc1ccccc1)c1ccc2nsnc2c1 60.2%
O=C(CCCCn1c(=O)[nH]c2ccccc2c1=O)NCc1ccc2c(c1)OCO2 79.9%
Cc1cc(Nc2ccc(Cl)cc2)nc(N2CCOCC2)n1 69.5%
CCn1c2ccccc2c2cc(NC(=O)C/C(C)=N/NC(=O)c3ccccc3N)ccc21 95.2%
O=C(CC1Nc2ccccc2NC1=O)Nc1ccccc1 (stereo not drawn) 101%
Cc1ccc(Nc2nnc(SCC(=O)c3cc4ccccc4o3)s2)cc1C 52.8%
CCC(=O)/C(=C(/O)c1ccccc1)c1nc2ccccc2[nH]1 64.6%
Nc1[nH][nH]c(=O)c1N=Nc1ccc2c(c1)OCO2 96.5%
CCn1c(NC(=O)c2nn(C)cc2Br)nc2ccccc21 122%
Cc1cc(O)c(C(=O)/C=C/c2c(F)c(F)c(F)c(F)c2F)c(=O)o1 99.4%

activation, inactive:
COc1cccc(NC(=O)CC(c2ccc(OC(C)C)cc2)c2ccccc2OC)c1 (stereo not drawn) -0.21%
O=C(CCc1nc(-c2ccccc2)no1)Nc1cccc(C(=O)NC2CC2)c1 0.82%
Cc1noc(C)c1NC(=O)Nc1ccc2c(c1)C(=O)N([C@H](C)CO)C[C@H](C)[C@@H](CN(C)S(=O)(=O)c1cn(C)cn1)O2 0.71%
C/C(=N\NC(=S)NCc1ccccc1)C1CCCCC1 3.74%
COc1cc(OC)c(NS(=O)(=O)c2cn(C)cn2)cc1Cl -0.48%
Cc1cc(NC(=O)CSc2nnc(-c3ccco3)n2N)no1 1.53%
CC(=O)c1ccccc1OCc1ccc(C(=O)c2ccccc2)cc1 0.89%
NC(=O)CSc1c[nH]c2ccccc12 20.9%
Cn1cccc1/C=N/NC(=O)c1ccc(OC(F)(F)C(F)F)cc1 3.37%
Cn1c(C(=O)NCCCN2CCN(c3cccc(Cl)c3)CC2)cc2c(=O)n(C)c3ccccc3c21 7.28%
Cc1cc(Br)ccc1NC(=O)c1cnc(N2CCN(c3ccccn3)CC2)c2ccccc12 20.2%
COCCSc1nnc(NC(=O)c2cc(OC)c(OC)cc2[N+](=O)[O-])s1 1.43%
COc1ccccc1OCc1nc2ccccc2s1 45.1%
COc1ccc(COCCN2CCN(S(=O)(=O)c3ccccc3)CCC2=O)cc1 2.49%
CC(C)N(Cc1nc(-c2ccc3c(c2)OCO3)no1)CC1CCC(=O)N1 (stereo not drawn) 16.6%
Nc1nnnn1/N=C/c1cccc(Br)c1 0.74%
O=C(Nc1nc(-c2cccnc2)cs1)c1ccccc1F 11.7%
O=C(CNC(=O)Cc1ccccc1)NCC(=O)OCC(=O)c1ccccc1Cl 22.1%
CCCN1C(=O)C(NC(C)=O)c2cc(OC)ccc21 (stereo not drawn) 0.18%
O=C(CCNS(=O)(=O)c1ccc(Br)cc1)NCC1CCCO1 (stereo not drawn) 0.8%
O=C(Nc1ccccc1Cl)N1CCN(c2ccc3nncn3n2)CC1 -1.87%
CC1CN/C(=C\C(=O)c2ccc(Br)cc2)C(=O)N1 (stereo not drawn) -14.4%
COc1ccc(OCCNC(=O)c2cc(C3CC3)nc3c2cnn3C(C)C)cc1 5.03%
O=C1/C(=C/c2ccc3c(c2)OCO3)Oc2cc(OCC(=O)N3CC(O)C[C@H]3C(=O)O)ccc21 (stereo partly drawn) 0.62%
CSc1ncccc1C(=O)NC1CCCCCC1 -0.02%
COc1ccc(-c2nn(-c3ccccc3)cc2/C=N/Nc2ccccn2)cc1OC 30.3%
O=C(COc1ccc(F)cc1Br)NCC1COc2ccccc2O1 (stereo not drawn) 2.44%
Cc1ccc(F)cc1NC(=O)N1CCCN(c2ccc(C(F)(F)F)cn2)CC1 -3.14%
Cc1ccc(-n2[nH]c(C)c(/C=N/NC(=O)c3cccc([N+](=O)[O-])c3)c2=O)cc1C 15.9%
O=C(NCc1ccncc1)c1ccc(NS(=O)(=O)c2cccc([N+](=O)[O-])c2)cc1 -0.44%
O=S(=O)(Nc1ccc(Oc2ncccn2)c(Cl)c1)c1ccc(F)cc1 -0.48%
CN(CC(=O)Nc1ccc(Cl)cc1)C(=O)c1ccc(COc2ccccc2)cc1 0.65%
COc1ccc(NC(=O)C2COc3ccccc3O2)cc1 (stereo not drawn) 1.18%
O=C(Cn1cnc2ccccc2c1=O)NCC1COc2ccccc2O1 (stereo not drawn) 0.29%
Cc1cc(C(=O)NNS(=O)(=O)c2ccccc2C(F)(F)F)nn1C(C)(C)C 33.2%
Fc1ccccc1/C=N/n1c(-c2cccnc2)n[nH]c1=S 5.29%
O=C(COC(=O)c1ccc([N+](=O)[O-])o1)NC12CC3CC(CC(C3)C1)C2 0.67%
CCN(CC)c1ccc(C(=O)N/N=C/c2ccc(N3CCOCC3)cc2)cc1 19%
Cc1cccc(NC(=O)c2nnn(-c3cccc(C(F)(F)F)c3)c2N)c1 -4.69%
Cc1ccc(C)c(N2CCN(C(=O)CCCn3c(=O)c4cccn4c4cccnc43)CC2)c1 6.45%
Cc1nn(-c2ccccc2)c(=O)c2noc(C)c12 -0.28%
COc1ccc(Nc2oc(-c3ccccc3Cl)nc2C#N)cc1 -7.03%
CCOCCn1c(-c2ccccc2)nc2ccccc21 -0.77%
Cc1cc(C)nc(Nc2ncn[nH]2)n1 2.66%
CCc1ccccc1NC(=O)c1ccc2snnc2c1 0.7%
Cc1cc(=O)oc2ccc(OCC(=O)O)cc12 -5.16%
Cc1ccc(C(=O)N/C(=C\c2cccs2)C(=O)NCCc2ccccn2)cc1C 0.25%
Cc1cccc(NC(=S)Nc2ccc(Cl)c(Cl)c2)c1 2.86%
Cn1cccc1C(=O)NC(=O)COC(=O)Cc1coc2ccc3ccccc3c12 16.2%
Cc1nc(Cl)c2oc3ccccc3c2n1 4.72%
Nc1cccc(CCc2nc3ccccc3[nH]2)c1 6.68%
CCC1(c2ccccc2)NC(=O)N(CC(=O)Nc2ccccc2C(=O)NC2CCCC2)C1=O (stereo not drawn) 1.57%
COC(=O)[C@]1(Cc2ccccc2)N[C@H](CN(C)S(=O)(=O)c2ccc(OC(F)(F)F)cc2)[C@@H]2C(=O)N(C)C(=O)[C@@H]21 -1.46%
CN(C(=O)CSc1nncc2ccccc12)C1CCCCC1 8.04%
COc1cc(OC)cc(C(=O)NCCCn2ccnc2)c1 32.8%
Cc1ccc(CNCc2ccc3c(c2)OCO3)c(C)c1 2.41%
COc1ccc2ccccc2c1/C=N/NC(=O)c1cc(C)[nH]n1 39%
COc1ccccc1NC(=O)c1ccc(C)s1 26.2%
COc1cccc(OC)c1C(=O)Nc1c(C(=O)N2CCN(c3ccccn3)CC2)oc2ccccc12 -3.46%
Clc1ccc(-c2nnc(SCc3nc4ccccc4s3)o2)cc1 18.2%
CCC(C)c1ccc(NC(=O)COC(=O)C2CCCC2)cc1 (stereo not drawn) -0.7%
COc1cccc(CNS(=O)(=O)c2ccc3c(c2)N(C(C)=O)CCS3)c1 7.96%
C#CCNc1ccc(C(=O)OCC)cc1 -1.69%
CCNC(=O)NC(=O)C(C)OC(=O)C1CCN(S(=O)(=O)c2ccccc2F)CC1 (stereo not drawn) -0.8%
O=C(Nc1ccc2oc(-c3ccc4ccccc4c3)nc2c1)c1cccs1 33.5%
CC(=O)N1CC(C)c2scc(C)[n+]2-c2ccccc21 (stereo not drawn) -2.51%
Cc1cc2nc(-c3ccc(NC(=O)c4cccnc4)cc3)oc2cc1C -6.99%
C=CC1=C(C(=O)O)N2C(=O)[C@@H](NC(=O)/C(=N\OCC(=O)O)c3csc(N)n3)[C@H]2SC1 -1.86%
COc1ccc2oc(-c3cccc(NC(=O)CSc4ccc(Cl)cc4)c3)nc2c1 28.6%
NS(=O)(=O)c1ccc(N=Cc2ccc(Br)s2)cc1 3.54%
Cc1ccc(-c2csc(-c3cc(C)on3)n2)cc1 -2.07%
COc1ccc(CCNC(=O)COc2ccc3c(c2)OCO3)cc1 10%
COc1cc(C#Cc2ccc3cc(CCCO)oc(=O)c3c2)cc(OC)c1 1.38%

From PubChem BioAssay AID2796 (The Scripps Research Institute Molecular Screening Center, 2010)
